Bcl-W Bim block: inhibitors of Bim binding to Bcl-W, primary screen, biochemical, multiplexed, bead-based flow cytometry; Bcl-2-like protein 2 (Homo sapiens), Q92843; hit rate 0.02% among 190,000; inhibition, % at 10 µM; Bim peptide-Bcl-W binding;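 also: higher means less fluorescent Bim peptide bound to Bcl-W beads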
Bim-Bcl-B: inhibitors of Bim-Bcl-B binding, primary screen, biochemical, multiplexed, human Bcl-2 family; bead-based flow cytometry, Bim peptide-Bcl-B binding; inhibition, % at 10 µM; hit rate 0.073% among 190,000
Wee1 stabilizer: Wee1 degradation inhibitors, primary screen, cell-based, HeLa, Wee1K328M-luciferase, luminescence; HeLa Luc-Wee1K328M stability; 100% = proteasome inhibitor MG132 effect; reporter increase, % at 5 µM; hit rate 1.2% among 220,000;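 active = activation above the mean of all tested compounds plus 3 SD, set per screening run, cut at about 8.8% in these data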;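 also: cells exposed to compound for 20 h before luminescence read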
Target sequence (P30291 whole entry K328M): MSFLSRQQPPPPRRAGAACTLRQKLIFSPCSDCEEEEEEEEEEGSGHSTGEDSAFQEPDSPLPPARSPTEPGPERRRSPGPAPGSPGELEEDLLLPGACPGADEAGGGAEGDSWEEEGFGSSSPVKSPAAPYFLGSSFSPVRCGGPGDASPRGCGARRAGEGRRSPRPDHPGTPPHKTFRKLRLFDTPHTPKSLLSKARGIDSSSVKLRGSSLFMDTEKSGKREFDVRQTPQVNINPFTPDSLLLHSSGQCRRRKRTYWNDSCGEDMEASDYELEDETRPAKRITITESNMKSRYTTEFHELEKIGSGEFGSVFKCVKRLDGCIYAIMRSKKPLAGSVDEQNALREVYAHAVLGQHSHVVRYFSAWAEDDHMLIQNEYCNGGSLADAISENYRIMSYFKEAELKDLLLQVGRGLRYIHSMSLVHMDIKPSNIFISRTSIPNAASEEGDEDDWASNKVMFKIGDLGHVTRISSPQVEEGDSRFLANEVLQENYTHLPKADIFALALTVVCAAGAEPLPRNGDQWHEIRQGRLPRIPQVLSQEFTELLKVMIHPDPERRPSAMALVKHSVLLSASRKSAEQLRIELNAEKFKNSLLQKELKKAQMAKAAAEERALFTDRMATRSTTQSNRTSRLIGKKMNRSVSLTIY
Bim-Bfl-1: inhibitors of Bim binding to Bfl-1, primary screen, biochemical, multiplexed, bead-based flow cytometry; Bcl-2-related protein A1 (Homo sapiens), Q16548; Bim-Bfl-1 binding inhibition; inhibition, % at 10 µM; hit rate 0.12% among 190,000; AID 1008, 2008
Bcl-2 Bim block: inhibitors of Bim-Bcl-2 binding, primary screen, biochemical, multiplexed, human Bcl-2 family; AID 950, 2007; hit rate 0.06% among 190,000; Bead-based flow cytometry, Bim peptide-Bcl-2 binding; Apoptosis regulator Bcl-2 (Homo sapiens), P10415; inhibition, % at 10 µM; in the data active = inhibition above about 40%
Bim-Bcl-XL: inhibitors of Bim-Bcl-XL binding, primary screen, biochemical, multiplexed, bead flow cytometry, human Bcl-XL; Bcl-2-like protein 1 (Homo sapiens), Q07817; Bim peptide-Bcl-XL binding, fluorescence; inhibition, % at 10 µM; hit rate 0.04% among 190,000; AID 1007, 2008
Of the large screens only hits and unclear results are named; the others gave an inactive call. Only some compounds are listed: those with a hit (about 1.4% of all), similar ones and a draw of the others. Rule as the data show it, unless noted: active = inhibition above about 40%.

CN(C)S(=O)(=O)c1cccc(C(=O)OCC(=O)c2ccc3c(c2)NC(=O)CO3)c1	Bim-Bcl-B 43
CC(C)c1nc(SCC(=O)Nc2cccc(S(N)(=O)=O)c2)n[nH]1	Wee1 stabilizer 10
CN1C(=O)CC(Sc2ccccc2C(=O)O)C1=O (stereo not drawn)	Wee1 stabilizer 10
Cc1onc(-c2ccc(Cl)cc2Cl)c1-c1csc(N/N=C/c2ccccc2Cl)n1	Wee1 stabilizer 9.7 (no result: Bcl-W Bim block, Bim-Bcl-B, Bim-Bfl-1, Bcl-2 Bim block, Bim-Bcl-XL)
CC(C)Sc1n[nH]c2nc3c(c(=O)n12)C1(CCCC1)Cc1ccccc1-3	none
O=c1c(Cc2c(F)cccc2Cl)c(O)ccn1CCc1c[nH]c2ccccc12	none
O=[N+]([O-])c1ccc2nc(-c3ccc(OC(F)F)cc3)cn2c1	none
Cc1ccc(S(=O)(=O)n2ccc(-c3ccc(OCc4c(F)cccc4Cl)cc3)n2)cc1	Wee1 stabilizer 8.8
CCOC(=O)c1c(NC(=O)C(C)N2CCN(S(=O)(=O)c3cccs3)CC2)sc2c1CCC(C)C2 (stereo not drawn)	none
Cc1nnc(SCC(=O)Nc2nc3c(s2)CC(C)CC3)s1 (stereo not drawn)	Wee1 stabilizer 8.9
O=C(Nc1ccc(F)cc1)c1ccccc1CC[N+](=O)[O-]	none
CC(C)CC(=O)c1c[nH]c(C(=O)NCc2cccs2)c1	none
COc1ccc(/C=C/C(=O)NC(=S)NNC(=O)c2cnccn2)cc1	none (no result: Bcl-W Bim block, Bim-Bcl-B, Bim-Bfl-1, Bcl-2 Bim block, Bim-Bcl-XL)
COc1cccc(NC(=O)CSc2nncn2-c2ccccn2)c1	none
CSCC(C)N1CCC(CO)(CCc2ccccc2)CC1 (stereo not drawn)	Wee1 stabilizer 10.0
CCOC(=O)C1=C(O)/C(=C\c2ccc(O)c(OCC)c2)N=C1C	none (no result: Bcl-W Bim block, Bim-Bcl-B, Bim-Bfl-1, Bcl-2 Bim block, Bim-Bcl-XL)
Cc1ccc(OCc2cn3cccnc3n2)cc1	Bim-Bcl-B 58
O=C(O)CCCC(=O)N1CC(=O)Nc2ccccc21	Wee1 stabilizer 9.1
Cc1ccc(S(=O)(=O)NCCC(=O)OCC(=O)NC(=O)c2cccn2C)cc1	none (no result: Bcl-W Bim block, Bim-Bcl-B, Bim-Bfl-1, Bcl-2 Bim block, Bim-Bcl-XL)
O=C(C1CCC(Cn2c(=S)[nH]c3ccccc3c2=O)CC1)N1CCN(c2ccccn2)CC1 (stereo not drawn)	Bim-Bcl-B 52
O=C(NNC1=NCCN1Cc1ccccc1)c1cccc(C(F)(F)F)c1	Wee1 stabilizer 11 (no result: Bcl-W Bim block, Bim-Bcl-B, Bim-Bfl-1, Bcl-2 Bim block, Bim-Bcl-XL)
CCOC(=O)CCCNC(=O)c1cncc(O)c1	Bim-Bcl-B 68, Bim-Bfl-1 46, Bcl-2 Bim block 72
COc1ccccc1CNC(=O)CCS(=O)(=O)c1cccc2nonc12	Wee1 stabilizer 9.8
Cc1nnc(SCC(=O)Nc2cccc(S(=O)(=O)N(C)c3ccccc3)c2)s1	none
Cc1ccnc(NC(=O)c2ccccc2NC(=O)C(C)(C)C)c1	none
COc1ccc(C(=O)N2N=C3CC(C)(C)OCC3C2c2ccccc2)cc1 (stereo not drawn)	none
O=C(CC1S/C(=N/N=C/c2c[nH]c3ccccc23)NC1=O)Nc1ccccc1 (stereo not drawn)	none
O=C1Nc2ccccc2N(O)N1c1ccc(S(=O)(=O)N2CCOCC2)cc1	none
CC(C)Cc1ccc(C(C)C(=O)Nc2ccccc2O)cc1 (stereo not drawn)	none (no result: Bcl-W Bim block, Bim-Bcl-B, Bim-Bfl-1, Bcl-2 Bim block, Bim-Bcl-XL)
Cc1ccc2nc(-c3ccc(NC(=O)CN4CCN(C(=O)c5ccco5)CC4)cc3)sc2c1	Wee1 stabilizer 11
COC(=O)c1cc(OC)c(OC)cc1NC(=S)N1CCN(c2ccccn2)CC1	none
O=C(c1ccccc1O)N1N=C(c2ccccc2)CC1(O)C(F)(F)F (stereo not drawn)	none
Clc1ccc(/C=N/NC2=Nc3cccc4cccc2c34)cc1	none
Cc1ccc(C(=O)Nc2ccccc2C(=O)N2CCOCC2)cc1[N+](=O)[O-]	none
CN(CCC#N)CC(=O)Nc1ccc(S(N)(=O)=O)cc1	none
COc1ccc(-n2cc(-c3ccc(OC(F)F)cc3)[n+]3c2CCCCC3)cc1	none
CNCC(O)CN(c1ccccc1)c1ccccc1 (stereo not drawn)	Wee1 stabilizer 9.7
CCOC(=O)c1nnn(-c2ccc([N+](=O)[O-])cc2)c1C	Wee1 stabilizer 8.8
CCc1ccc(NC(=O)c2ccc3nc(N)sc3c2)cc1	none
CCN(C(=O)COC(=O)/C=C/c1c(C)nn(Cc2ccc(C)cc2)c1C)C1CCS(=O)(=O)C1 (stereo not drawn)	none
O=C(Nc1nnc(-c2cccs2)o1)c1cc(-c2ccccc2)nc2ccccc12	Wee1 stabilizer 9.5
CC(C)Cn1c(-c2csc3c2CCCC3)n[nH]c1=S	none
Cc1cccc(-c2nsc(SCC(=O)NCC3CCCO3)n2)c1 (stereo not drawn)	Wee1 stabilizer 9.5
CC1CCN(c2nc3ccccc3nc2C(C#N)C(=O)OC2CCCCC2)CC1 (stereo not drawn)	Wee1 stabilizer 12
Cc1ccc(C(=O)OC(C)CN2CCN(C)CC2)cc1 (stereo not drawn)	none (no result: Bcl-W Bim block, Bim-Bcl-B, Bim-Bfl-1, Bcl-2 Bim block, Bim-Bcl-XL)
CC1CCc2nc(NC(=O)CSc3nc4ccccc4o3)sc2C1 (stereo not drawn)	none
CN(C)c1ccc(NC2=C(Cl)C(=O)c3ccccc3C2=O)cc1	Bcl-W Bim block 48, Bim-Bfl-1 71
Cn1c(=O)c2c(nc(N3CCN(Cc4ccccc4)CC3)n2CCCc2ccccc2)n(C)c1=O	Wee1 stabilizer 10
CCOC(=O)c1cnn(-c2ccc([N+](=O)[O-])cc2)c1N	none (no result: Bcl-W Bim block, Bim-Bcl-B, Bim-Bfl-1, Bcl-2 Bim block, Bim-Bcl-XL)
CCOc1ccccc1N1CC(O)=C(c2nc3ccccc3s2)C1=N	Wee1 stabilizer 10
CCCC(=O)Nc1ccc(NC(=O)c2ccccc2)nc1	Wee1 stabilizer 10 (no result: Bcl-W Bim block, Bim-Bcl-B, Bim-Bfl-1, Bcl-2 Bim block, Bim-Bcl-XL)
COc1ccc(-c2nc(CCl)cs2)cc1OC	none
Cc1ccc2nc(N(CCCN(C)C)C(=O)c3ccco3)sc2c1	Wee1 stabilizer 10
CN1CCN(C2=C(Cl)C(=O)N(C3CCCCC3)C2=O)CC1	none
COc1cccc(C(=O)/C=C/Nc2ccc(S(=O)(=O)Nc3onc(C)c3C)cc2)c1	Bim-Bcl-B 78, Bim-Bfl-1 53, Bcl-2 Bim block 82
CCOC(=O)Cc1c(C)nc2c(-c3ccc(Cl)cc3)c[nH]n2c1=O	Wee1 stabilizer 9.8
C=CCn1c(SCC(=O)c2[nH]c(C)c(C(=O)OCC)c2C)nc2scc(-c3ccc(OC)c(OC)c3)c2c1=O	Wee1 stabilizer 9.4
C(=N\NC1=Nc2cccc3cccc1c23)/c1ccccc1	Wee1 stabilizer 8.9
O=C(/C=C/c1c(F)cccc1Cl)Nc1ncccn1	none
COc1ccc(C)cc1NC(=S)N1CCN(S(C)(=O)=O)CC1	none
CCOc1cc(/C=C2/N=C(C)C(C(=O)OC)=C2O)ccc1O	Bcl-W Bim block 59, Bim-Bcl-B 44, Bim-Bfl-1 58, Bcl-2 Bim block 59
